# Experimental data reported in the supplement of paper PMC12632987.
# T1: USP38, Q8NB14
# T1 chain: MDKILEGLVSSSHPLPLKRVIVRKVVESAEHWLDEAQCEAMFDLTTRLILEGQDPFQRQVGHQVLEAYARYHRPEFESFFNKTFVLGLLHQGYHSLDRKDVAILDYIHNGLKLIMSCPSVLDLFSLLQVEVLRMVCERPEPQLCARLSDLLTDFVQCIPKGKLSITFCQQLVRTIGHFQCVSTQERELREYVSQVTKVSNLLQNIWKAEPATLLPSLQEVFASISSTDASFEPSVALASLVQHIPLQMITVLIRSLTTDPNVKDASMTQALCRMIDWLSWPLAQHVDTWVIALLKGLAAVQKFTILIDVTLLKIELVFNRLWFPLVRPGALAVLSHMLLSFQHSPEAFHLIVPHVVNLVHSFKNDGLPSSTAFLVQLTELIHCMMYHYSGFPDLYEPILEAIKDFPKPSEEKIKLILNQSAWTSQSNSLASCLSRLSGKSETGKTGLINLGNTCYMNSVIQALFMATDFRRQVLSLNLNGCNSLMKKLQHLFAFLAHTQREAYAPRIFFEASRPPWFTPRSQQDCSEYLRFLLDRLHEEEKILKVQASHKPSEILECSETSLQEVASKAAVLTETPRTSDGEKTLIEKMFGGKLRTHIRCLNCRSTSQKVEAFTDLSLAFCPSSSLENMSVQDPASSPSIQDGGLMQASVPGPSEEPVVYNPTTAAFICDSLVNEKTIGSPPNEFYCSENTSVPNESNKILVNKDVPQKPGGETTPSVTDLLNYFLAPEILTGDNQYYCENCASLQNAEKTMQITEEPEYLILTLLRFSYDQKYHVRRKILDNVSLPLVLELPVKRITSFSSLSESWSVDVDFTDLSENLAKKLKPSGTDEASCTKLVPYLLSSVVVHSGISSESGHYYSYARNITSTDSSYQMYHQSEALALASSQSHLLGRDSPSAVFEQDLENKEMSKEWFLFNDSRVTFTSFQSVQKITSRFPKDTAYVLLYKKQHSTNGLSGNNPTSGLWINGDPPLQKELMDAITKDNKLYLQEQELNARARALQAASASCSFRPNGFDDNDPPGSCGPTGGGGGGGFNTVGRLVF
# B1: usp_38_diff_out_16_25_200 (protein)
# chain: SVEALLEAHDHLGEAAGHILRAKESKDEEEKKKLLEEAIKHLEKALKIMKEKLKIPEEVAEEIEKKIERAKKLLEEGAPFEEVIKELEEAIDLAAKALAA
# B2: usp_38_diff_out_16_13_187 (protein)
# chain: SELEKLLKKLEELTKKAEEKKKELEKLIKEGAPKEEIREKLEELRELLIEAAGTILEIRNLMVEKANEEQRKKAREKLKEAEEKLNEAINLYVEKELELA
# B3: usp_38_diff_out_16_37_211 (protein)
# chain: MEEEIEKARKEMEEHLEKALELAERALKLVEEGASEAEIEKAMQEATDALLKAGRAAAELIHLDPSLEDEVVARYDEVATRVAALLREVQEALRARRAAE
# B4: usp_38_diff_out_17_125_215 (protein)
# chain: SDEELKKEIEKKLKEAEELLKEAEKALEAGAPAEEVEKLLDAAADALGQLAVLLRELREKSKDKAQAAKFIKKATEEANKLIDRYTELAERNFLRVAEEQ
# B5: usp_38_diff_out_17_125_213 (protein)
# chain: AEAALIAEIEALLAEATAKVKEAEALLKAGAPTEEVLKALDAARDALGALAVALERLRRESADRAQAAAVIKAATAEADKLIDRLTELETEAFLRQAEEA
# B6: usp_38_diff_out_16_25_195 (protein)
# chain: SVEALLRAHDLIGRAAGLVLRARESEDPEEQRRLLEEAIRHLEEALELLKEELKIDEETAEKIEKLIEEARRLLEEGAPFEEVIKVLEEAIDLAVDALAK
# B7: usp_38_diff_out_17_125_217 (protein)
# chain: SSEELKEEIEKALKEAEELLKKAKELLEAGAPFEEIMAALDKAADALGKLAVLLRKLREESEDPAQAAKFIKEATKRADELIDEYTKLATEAFQREADAA
# B8: usp_38_diff_out_16_25_191 (protein)
# chain: SVEALLRAHDKLGEAAGYILQAKEKKDSEEARKLLEKAVKALEEALKILVEELKIDPKDAEEIEKLIKEAKKLLKEGAPVEEVIKVLEKAVDAAAKALAK
# B9: usp_38_diff_out_16_25_201 (protein)
# chain: EVEALLEAHDHLGDAAGYVLRAKESEDEEERKRLLREALESLRRALDILRERLHIPEEEAERIEALIEEAERLLEEGAPFEEVIAVVEEAIDLAAEALAR
# B10: usp_38_diff_out_16_25_189 (protein)
# chain: SVEALLKAHEELGEAAGYIVQARENKDKPEARELLKKAIESLEKALEILEKELKIDEKVAKEIREKIERARKLLEEGKPVEEVIKELEEALDLAIEALAK
# B11: usp_38_diff_out_16_25_194 (protein)
# chain: EVEALLKAHDEIGWAAGKLLEAKESKDPEEQKKLLEEALKHLEKALKILKEELKIDEETLKKIEELIKKAKKLLKEGAPFEEVIKTLEEAIDLAVDALNK
# B12: usp_38_diff_out_16_37_210 (protein)
# chain: GEEVLKEFKEFMEKAIEEAKKLAEEAKKLAKEGADIEELKKLKEELEKLIDEAVEKTTEALEKVPEKIEEIFAEFDKFADEAAKAGKEIDKAIKEAKKKK
# B13: usp_38_diff_out_16_37_203 (protein)
# chain: SAAEVEALMARLREAVERARELIERARRAIEEGADEAEIERLLEEATRALEEAGRALAEILLLDPARYPEARALYDETAARFGEVVAEARDARRERRARA
# B14: usp_38_diff_out_17_125_218 (protein)
# chain: SDEELKKEIERLLEEAERLLEEAEKALEEGAPFEEIRKLLDEAADALGQAAVKLRELREKSEDPAQAAKFIKEATERANELIDRYTELATRAFLREAEAA
# B15: usp_38_diff_out_16_25_196 (protein)
# chain: EVEALLRAHDEIGRAAGLVLRAREEEDPERQRELLREALEHLRRALEILREELRVDEETARELEELIERAERLLEEGAPAEEVIAVIEEAIDLAVDALAE
# B16: usp_38_diff_out_16_37_205 (protein)
# chain: GEELLEEFRRFMEEAEREARRLAEEARELAEKGADIEEIERVLEELERLLDEVVERTTEVLEAVPEHADEILAEYDRAATTLAEAGKEIREKLREAKEKE
# B17: usp_38_diff_out_16_37_208 (protein)
# chain: AEAKLAEFAAFMERAIEEARRLAEEARRLAEEGAPVEEIERLLEELRRLLDEVVERTTEVLEEVPEHADEILALYDRAATEIAEAGQEIREELRRRREEE
# B18: usp_38_diff_out_17_125_219 (protein)
# chain: SDADLEAEAKALLAEAKALLKEAEKLLKEGAPFEEIRKKLDAAADKLGQLAVTLQQLRDKSKDKAQAAKFIKEMTAEANKLIDEYTKLATEAFLREAEEA
# B19: usp_38_diff_out_17_125_212 (protein)
# chain: MFEELKKKIEELLEEARRLVEEAERALAAGAPTAEVRRLLDQAADALGQLAVELRKLREESKDKAQAAKVIKEATKEANELIDRLTELETRVFLREAEAA
# B20: usp_38_diff_out_16_25_192 (protein)
# chain: SVEALLRAHDLLGEAAGYILEAKEHKDSPKARELLEKAIKSLEEALRVMKEELKIDEEKAEEIEKLIKEAKKLLKEGAPVEEVIKVLEEAVDKAADALAE
# B21: usp_38_diff_out_16_37_209 (protein)
# chain: AEKVLEEFKKFMEEAIKRAEEIGRRARELEEEGADLEELERLLEELERLLDEAVKRLTEALEKVPEKIEELFAIYDEFADAAARAGAIIREAIRRARERA
# B22: usp_38_diff_out_16_25_197 (protein)
# chain: SVEALLEAHDLIGRAAGYVLRARESEDPEEQRKLLREALEHLEEALKLLEEKLKIDPEKAKEIKKLIEEAKKLLEEGAPIEEVIAVVEKAIDLAVDALNE
# B23: usp_38_diff_out_17_125_214 (protein)
# chain: DFEELVKKIEELLAEAEKLVKEAKKLLEEGAPPAEVRAALDKARDALGALAKALRELRRTSKDKAQAAKVIKEANEKADKLIDELTKLETEVFLREADAA
# B24: usp_38_diff_out_16_25_188 (protein)
# chain: NVEALLEAHHHLGLAAGYIVLAKEHKDSEKAREYLEKAIEHLEEALRILEEELNIDEETAEEIRKLIEKAKKLLKEGAPVEEIIKLLEEAIDLMAKALAE
# B25: usp_38_diff_out_16_37_206 (protein)
# chain: AEKLLAEFKAFVEEIIERARRLAEEARRLAEEGAPIEEIERVLRELEELLDELVERTTEVLEKVPEHADEILAEYDRAATEIAEAGAEIRKALRERKEKE
# B26: usp_38_diff_out_16_37_207 (protein)
# chain: GEEKLKEFKKFMEEAMKKAKKLAEEAKKLAKEGKDKKEIEKLQKELDKLLDEVNEKTTEVLEEVPEKADEILAEYDKAATTIAEAGATIRAELRKARAAE
# B27: usp_38_diff_out_16_25_202 (protein)
# chain: EVEALLRAHDELGEAAGYILRARESEDEEERKKLLREALESLEKALDIMKKELKIPEEVAKKIQELIDEAKEKLEAGAPFEEVIKLLEEAIDLAAEALAA
# B28: usp_38_diff_out_16_25_190 (protein)
# chain: NVEALLRAHDELGRAAGYIVLAREHADSPEVKELLREAIESLERALRIAEEELHIPEEVAEKVKKLIEEAKKLLEEGADPEEVIKKLEEALDLLAEALAE
# B29: usp_38_diff_out_17_125_216 (protein)
# chain: SDEELKEKAEELLKKAEELLKEAEKLLEEGAPAEEVEKKLDEAADALGQLAVTLRELREKSEDKAQAAKFIKELTKKANELIDRYTELATANFQRVADAQ
# B30: usp_38_diff_out_16_25_193 (protein)
# chain: NVEALLRAHDALGRAAGYVVRARELGESPEARELLREAIRALREALRILREELRIPEEVARRIEEAIERAERLLEAGEPVEEVIEALEEAIDLAAAALAA
# B31: usp_38_diff_out_16_37_204 (protein)
# chain: GEELLKEYKEFVEKVIKEAKKLAEEAKKLAKAGADLAEIRAIQEKLNELLDELVERTTEVLEKVPEHAEEILEEYDKAATEIAKAGAEIRAELRKAKAAA
# B32: usp_38_diff_out_16_25_199 (protein)
# chain: NVEALLKAHDELGKAAGYILEAREHLDSPEVKELLEKAIEHLEEALKIMKEELKIPQETAKKIQELIEKAKKLLEEGADPEEVIKALEEAIDAAADALAS
# Target: T1, USP38, Q8NB14
# Experiment: median log2 fold change of GCK-ALFA target abundance (FLAG IP / Myc IP barcode read proportion) (log2 ratio); each designed protein is fused to an ALFA-tag nanobody in HEK293 cells to bring the named protein to FLAG-tagged glucokinase (GCK); Myc marks an untargeted standard; higher = target protein stabilised (more abundant)
# Details: target protein: 3xFLAG-MCP-GCK-ALFA reporter; HEK293 landing pad (RPLP)
# Summary of the method: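 HEK293 landing-pad cells received a recombined binder library fused to the ALFA nanobody and were induced with 2 μg mL^−1 doxycycline, then transfected with a plasmid encoding a FLAG-tagged target and a Myc-tagged standard. Lysates were collected after 48 h for anti-FLAG and anti-Myc immunoprecipitation, and the circular RNA barcodes were reverse transcribed, amplified and sequenced. Target abundance for each binder is the median log2 ratio of FLAG to Myc barcode read proportions. Barcodes had to reach a proportion of at least 10^−7 in both replicates, each binder needed at least 3 barcodes per replicate, a pseudocount of 10^−6 was applied, and the two replicates were pooled.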
row,Binder,median log2 fold change
1,B1,0.457
2,B2,-0.622
3,B3,0.0682
4,B4,-0.432
5,B5,0.41
6,B6,0.188
7,B7,-0.0349
8,B8,0.0845
9,B9,0.237
10,B10,0.371
11,B11,0.00535
12,B12,-0.522
13,B13,-0.344
14,B14,0.0443
15,B15,0.215
16,B16,-0.436

row,Binder,median log2 fold change
1,B17,-0.00395
2,B18,-0.0439
3,B19,-1.04
4,B20,0.243
5,B21,0.0185
6,B22,0.179
7,B23,-0.149
8,B24,0.00197
9,B25,-0.0578
10,B26,0.0801
11,B27,0.316
12,B28,0.107
13,B29,-0.484
14,B30,0.174
15,B31,-0.535
16,B32,0.324
